Common to all, as to experiment: NCI-60 one-dose screen, 48 h (100 = growth as untreated, 0 = no growth, -100 = all killed)
What all share (details): 10 µM

Experiment [1] has as its system HCT-15 colon.
In experiment [2] the test system is HT29 colon.
Experiment [3] has as its system SNB-75 CNS.
The subject of experiment [4] is SNB-19 CNS.
Experiment [5] relates to U251 CNS.
The test system of experiment [6] is PC-3 prostate.
Experiment [7] concerns SK-MEL-5 melanoma.
Experiment [8] concerns UACC-62 melanoma.
The test system of experiment [9] is LOX IMVI melanoma.
The subject of experiment [10] is SK-MEL-28 melanoma.
In experiment [11] the test system is SK-MEL-2 melanoma.
For experiment [12], the system named is EKVX NSCLC.
Experiment [13] concerns SN12C renal.
Experiment [14] relates to UO-31 renal.
The subject of experiment [15] is TK-10 renal.
Experiment [16] deals with ACHN renal.
For experiment [17], the system named is CAKI-1 renal.
In experiment [18] the test system is A498 renal.
Experiment [19] relates to CCRF-CEM leukemia.
In experiment [20] the test system is MOLT-4 leukemia.

Structures are written as SMILES. This is part of a sample that, as a whole, favours compounds with a hit. Of some 83,000 tested, about 20% had one in any assay.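 For each line, cells grew in 96-well plates with the test compound present at a single concentration for 48 hours.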 A number with no mark means an inactive call. Active and inactive are the calls of the source. How the source made its calls: active means growth percent below 10; inactive means the rest.

Turning to `O=C(CSc1nnc(-c2c[nH]c3ccccc23)n1-c1ccccc1)Nc1ccc(C(=O)/C=C/c2cccc([N+](=O)[O-])c2)cc1`, the growth is 84.1% in [1]; 101% in [2]; 99.8% in experiment [3]; 86.5% in [4]; 92.5% in experiment [5]; 87% in [6]. Moreover, the growth in [7] is 91.3%; in [8], 76.5%; in [9] it was 75.6%; in [10], 102%; in experiment [11] it was 101%; in experiment [12] it was 83.9%. In addition, the growth in experiment [13] was 104%; in [14], 42.9%; in [15], 115%; in experiment [16], 74.3%; in [17] it was 83.7%; in experiment [18], 95.7%. For the same molecule, the figures for the growth in experiment [19] and in experiment [20] were 96.1% and 78%, respectively.
With `CCOC(=O)C1=C(N)N(c2ccccc2)C2=C(C(=O)CC(C)(C)C2)C1c1ccc(Cl)cc1` (stereo not given), the growth in [1] is 14.5%; in experiment [2], 34.8%; in experiment [3], 73%; in [4] it was 34.9%; in experiment [5], 42%; in [6] it was 21.6%. In addition, the growth in experiment [7] was 27.7%; in [8], 22.2%; in experiment [9] it was 41.5%; in experiment [10], 44.5%; in experiment [11], 30.2%; in [12] it was 27.7%. Further, the growth in [13] is 64.2%; in experiment [14] it was 29%; in experiment [15], 80.4%; in experiment [16] it was 22.3%; in experiment [17], 50.2%; in experiment [18] it was 67.2%. Further, the growth was 15.4% in experiment [19] and 1.54% (active) in experiment [20].
As to `COc1cccc2nc(Nc3cccc(NC(=O)c4ccc(CN5CCCN(C)CC5)c(C(F)(F)F)c4)c3)ccc12`, the growth was -100% (active) in experiment [1]; -72% (active) in experiment [2]; -84.5% (active) in experiment [3]; -99.3% (active) in experiment [4]; -55.6% (active) in [5]; -69.8% (active) in experiment [6]. Besides, the growth in experiment [7] was -96.9% (active); in experiment [8], -74.1% (active); in [9] it was -98.8% (active); in experiment [10] it was -100% (active); in experiment [11] it was -87.4% (active); in [12], -98.9% (active). Also, the growth in experiment [13] was -79.9% (active); in experiment [14] it was -97.2% (active); in [15], -89.4% (active); in experiment [16], -100% (active); in experiment [17], -100% (active); in experiment [18], -91% (active). Further, the growth in [19] is -54.3% (active); in experiment [20], -42.8% (active).
On to `CC(C)C1=C[C@@]23CC[C@@H]4[C@](C)(CCC[C@]4(C)C(=O)NCc4ccccc4)[C@H]2C[C@@H]1[C@H]1C(=O)OC(=O)[C@H]13`, for which the growth in experiment [1] is 9.01% (active); in experiment [2] it was 18.8%; in experiment [3], 69.6%; in [4] it was 37.9%; in experiment [5], 25.1%; in experiment [6], 33.3%. The growth in experiment [7] is 72.2%; in experiment [8] it was 50.2%; in experiment [9], -8.46% (active); in experiment [10] it was 68.1%; in experiment [11] it was 47%; in experiment [12], 33.9%. Moreover, the growth in experiment [13] was 52.1%; in experiment [14], 43.4%; in [15], 44.9%; in experiment [16], 25.7%; in [17], 77.1%; in experiment [18], 85.2%. Further, the growth is 16.7% in [19] and 15.5% in [20].
As for `C=CCn1c(SCC(=O)Nc2ccc(C(=O)/C=C/c3ccccc3)cc2)nnc1-c1c[nH]c2ccccc12`, the growth is -57.2% (active) in [1]; -31.5% (active) in experiment [2]; 82.3% in experiment [3]; 54.1% in [4]; -52.5% (active) in experiment [5]; 39.4% in experiment [6]. Also, the growth in experiment [7] was 27.7%; in experiment [8], 47%; in experiment [9], -100% (active); in experiment [10], 68.5%; in experiment [11], 58.3%; in experiment [12], 40.9%. In addition, the growth in [13] is 68.3%; in experiment [14], 31.2%; in [15], 89.2%; in experiment [16], 52.2%; in experiment [17] it was 57.3%; in experiment [18], 109%. The growth in [19] is 55.4%; in [20] it was 33.2%.
For `O=C(NO)c1ccc(CNc2nc(-c3ccccc3)c3ccccc3n2)cc1`, the growth in experiment [1] is -6.55% (active); in [2], 4.73% (active); in [3] it was 29%; in [4], -8.9% (active); in [5] it was -37.7% (active); in experiment [6], 16.7%. The growth in experiment [7] was -87.8% (active); in [8], -87.2% (active); in experiment [9], -96.9% (active); in [10], -2.7% (active); in [11] it was -20.4% (active); in experiment [12] it was 15.6%. Besides, the growth in [13] was -0.363% (active); in experiment [14], -18.8% (active); in [15] it was -17.2% (active); in experiment [16], -74.2% (active); in [17], -4.81% (active); in experiment [18], -42.4% (active). For the same molecule, the growth was 15% in experiment [19] and 12.3% in experiment [20].

The record behind these values is PubChem BioAssay (NCI).
